Reference: PubChem BioAssay
Values joined by “and” are separate entries in the source; they are usually repeats but may differ in a detail not shown here. Identical values can stand only once. Active and inactive are the calls of the source.

Tests used:
[1] = tested on: Plasmodium falciparum Sir2 (PF13_0152, Sir2A); experiment: pfSir2 binders on small-molecule microarrays, primary screen, biochemical, small-molecule microarray, 635 nm fluorescence (AID 1098); details: small-molecule microarray binding, fluorescence 635 nm; higher = more signal;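 also: score merges spot fluorescence intensity with its signal-to-noise ratio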
[2] = small-molecule microarray binders of probe aDKK1, primary screen, biochemical, biotinylated probe, 635/667 nm fluorescence (AID 1099); details: higher = more signal;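 also: score merges 667nm spot fluorescence with signal to noise across triplicate slides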
[3] = small-molecule microarray binders of probe aCHRDL2, primary screen, biochemical, biotinylated probe, 635/667 nm fluorescence (AID 1100); details: higher = more signal
[4] = splicing luciferase reporter signal modulators, primary screen, spliceosome inhibition project, cell-based, HEK293, splice +/- reporter (AID 1101); details: luminescence, 24 h, higher = more signal, called active from +8 up or from −8 down;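 also: HEK293 cells carrying a splicing-competent luciferase reporter gene; test concentration not given here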
[5] = molecular target: Fibroblast growth factor 10 (Homo sapiens) (UniProt O15520); experiment: FGF10 binders on small-molecule microarrays, primary screen, biochemical, small-molecule microarray, 635 nm fluorescence (AID 1102); details: FGF10 binding, fluorescence 635 nm, higher = more signal
[6] = tested on: glycogen synthase kinase-3 (GSK3A per assay name; protocol says GSK3B); experiment: GSK3 binders on small-molecule microarrays, primary screen, biochemical, small-molecule microarray, 635 nm fluorescence, GSK3A (AID 1103); details: small-molecule microarray binding, fluorescence 635 nm; higher = more signal; also: the record names both GSK3A and GSK3B
[7] = molecular target: Epidermal growth factor receptor (Homo sapiens) (UniProt P00533); experiment: EGFR binders on small-molecule microarrays, primary screen, biochemical, small-molecule microarray, 635 nm fluorescence (AID 1104); details: EGFR binding, higher = more signal;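 also: score merges 667 nm emission intensity with spot signal to noise over triplicate slides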
[8] = molecular target: Follistatin-related protein 3 (Homo sapiens) (UniProt O95633); experiment: FSTL3 binders on small-molecule microarrays, primary screen, biochemical, small-molecule microarray, 635 nm fluorescence (AID 1105); details: FSTL3 binding, higher = more signal;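 also: score merges emission near 667 nm and signal to noise per printed spot across three slides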
[9] = molecular target: Dickkopf-related protein 1 (Homo sapiens) (UniProt O94907); experiment: DKK1 binders on small-molecule microarrays, primary screen, biochemical, small-molecule microarray, 635 nm fluorescence scan (AID 1106); details: DKK1 binding, higher = more signal;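 also: score merges emission near 667 nm with signal to noise over three replicate slides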
[10] = tested on: Inhibin beta A chain (activin A); experiment: INHBA (activin A) binders on microarrays, primary screen, biochemical, small-molecule microarray, 635 nm fluorescence scan (AID 1107); details: small-molecule microarray binding, higher = more signal;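 also: mouse activin A protein probed at 4.33 µg/mL on printed slides; score merges bound-protein fluorescence near 667 nm with spot signal-to-noise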
[11] = tested on: Human papillomavirus type 1a protein E7 (residues 44-93); experiment: HPV1a E7 fragment binders on microarrays, primary screen, biochemical, small-molecule microarray, residues 44-93, 635 nm fluorescence (AID 1108); details: small-molecule microarray binding, fluorescence 635 nm; higher = more signal;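 also: E7 fragment applied at 1 µg/mL in TBST for 1 h at 4 C; score combines spot fluorescence with its signal to noise ratio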
[12] = modulators of HCV replicon luciferase signal, primary screen, HCV replication inhibitor project, Huh7 cells, luciferase reporter (AID 1109); details: 48 h, higher = more signal;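 also: huh7 hepatoma cells harbouring a luciferase neomycin HCV replicon reporter; luciferase luminescence as measure of HCV replicon replication; test concentration not given here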
[13] = molecular target: Left-right determination factor 2 (Homo sapiens) (UniProt O00292); experiment: LEFTY2 binders on small-molecule microarrays, primary screen, biochemical, small-molecule microarray, 635 nm fluorescence scan (AID 1110); details: LEFTY2 binding, higher = more signal
[14] = molecular target: Calmodulin-1 (Homo sapiens) (UniProt P0DP23); experiment: CALM1 binders on microarrays, EGTA buffer, profiling panel, biochemical, small-molecule microarray, Cy5-labelled CALM1 (AID 1111); details: Cy5-CALM1 binding fluorescence, higher = more signal;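 also: labelled calmodulin applied in Tris saline Tween buffer holding calcium plus EGTA and DTT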
[15] = molecular target: Calmodulin-1 (Homo sapiens) (UniProt P0DP23); experiment: calcium-bound CALM1 binders on microarrays, profiling panel, artefact control for SMM control-protein annotation, biochemical, small-molecule microarray, Cy5-labelled CALM1, plus calcium (AID 1112); details: Cy5-CALM1 binding fluorescence, higher = more signal;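 also: score merges spot fluorescence with signal to noise from triplicate slides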
[16] = small-molecule microarray binders of probe aWnt5a, primary screen, biochemical, biotinylated probe, 635/667 nm fluorescence (AID 1113); details: higher = more signal;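 also: score merges 667 nm fluorescence intensity with signal-to-noise per printed feature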
[17] = small-molecule microarray binders of probe aShh, primary screen, biochemical, biotinylated probe, 635/667 nm fluorescence (AID 1114); details: higher = more signal;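 also: probe is biotin-labelled aShh protein from a stem cell growth factor screen; measures binding of labelled protein to compounds printed on the slide; score merges feature fluorescence at 667 nm with signal-to-noise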
[18] = small-molecule microarray binders of probe aNog, primary screen, biochemical, biotinylated probe, 635/667 nm fluorescence (AID 1115); details: higher = more signal;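 also: probe is biotinylated aNog protein used at 0.15 µg/mL for 1 h at 4 C; z-score combines 667 nm fluorescence of each spot with its signal to noise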
[19] = molecular target: Torsin-1A-interacting protein 1 (Homo sapiens) (UniProt Q5JTV8); experiment: LAP1 binders from COS7 cell lysate, primary screen, small-molecule microarray, 635/667 nm fluorescence (AID 1116); details: COS7-hLAP1 lysate binding, 635 nm fluorescence, higher = more signal
[20] = molecular target: Alpha-bungarotoxin (Bungarus multicinctus) (UniProt P60615); experiment: alpha-bungarotoxin binders on microarray, profiling panel, artefact control for SMM control protein annotation, biochemical, small-molecule microarray, Alexa647 label, 635/667 nm fluorescence (AID 1117); details: alpha-BTX-A647 binding fluorescence, higher = more signal
Chain of Alpha-bungarotoxin (Bungarus multicinctus) (P60615 whole entry, looked up): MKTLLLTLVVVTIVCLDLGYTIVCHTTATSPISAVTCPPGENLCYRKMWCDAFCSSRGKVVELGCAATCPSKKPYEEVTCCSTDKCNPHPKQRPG

Chain of Epidermal growth factor receptor (Homo sapiens) (P00533 whole entry, looked up): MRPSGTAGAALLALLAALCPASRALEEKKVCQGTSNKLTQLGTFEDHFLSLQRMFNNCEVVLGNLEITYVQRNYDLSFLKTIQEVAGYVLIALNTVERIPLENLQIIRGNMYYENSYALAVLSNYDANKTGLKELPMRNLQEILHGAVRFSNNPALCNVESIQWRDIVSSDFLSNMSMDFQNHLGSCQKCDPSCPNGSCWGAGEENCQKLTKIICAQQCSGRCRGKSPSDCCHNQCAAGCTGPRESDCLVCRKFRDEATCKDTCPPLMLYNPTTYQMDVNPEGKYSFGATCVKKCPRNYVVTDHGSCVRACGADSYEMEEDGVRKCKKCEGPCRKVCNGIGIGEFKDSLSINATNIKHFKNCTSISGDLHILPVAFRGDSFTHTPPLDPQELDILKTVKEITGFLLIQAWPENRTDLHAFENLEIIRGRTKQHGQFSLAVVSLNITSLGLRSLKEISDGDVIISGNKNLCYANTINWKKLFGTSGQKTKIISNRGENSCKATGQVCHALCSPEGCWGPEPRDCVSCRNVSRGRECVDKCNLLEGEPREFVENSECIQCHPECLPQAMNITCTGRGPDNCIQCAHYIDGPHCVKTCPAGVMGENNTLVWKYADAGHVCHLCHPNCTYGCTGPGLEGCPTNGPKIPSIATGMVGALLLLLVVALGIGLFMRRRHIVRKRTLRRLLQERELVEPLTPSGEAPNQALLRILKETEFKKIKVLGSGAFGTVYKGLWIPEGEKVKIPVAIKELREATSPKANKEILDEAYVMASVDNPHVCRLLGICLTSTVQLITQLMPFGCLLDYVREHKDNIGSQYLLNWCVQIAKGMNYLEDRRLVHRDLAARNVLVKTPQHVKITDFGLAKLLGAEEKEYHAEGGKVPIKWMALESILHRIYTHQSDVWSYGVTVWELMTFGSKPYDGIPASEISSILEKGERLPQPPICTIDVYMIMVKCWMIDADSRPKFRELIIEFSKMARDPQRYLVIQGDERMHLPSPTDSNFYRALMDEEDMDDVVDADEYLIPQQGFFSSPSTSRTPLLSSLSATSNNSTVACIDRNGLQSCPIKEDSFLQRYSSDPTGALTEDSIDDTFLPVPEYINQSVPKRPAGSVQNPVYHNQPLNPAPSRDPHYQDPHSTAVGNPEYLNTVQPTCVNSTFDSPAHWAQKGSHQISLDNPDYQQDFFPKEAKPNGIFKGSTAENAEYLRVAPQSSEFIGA
Chain of Torsin-1A-interacting protein 1 (Homo sapiens) (Q5JTV8 whole entry, looked up): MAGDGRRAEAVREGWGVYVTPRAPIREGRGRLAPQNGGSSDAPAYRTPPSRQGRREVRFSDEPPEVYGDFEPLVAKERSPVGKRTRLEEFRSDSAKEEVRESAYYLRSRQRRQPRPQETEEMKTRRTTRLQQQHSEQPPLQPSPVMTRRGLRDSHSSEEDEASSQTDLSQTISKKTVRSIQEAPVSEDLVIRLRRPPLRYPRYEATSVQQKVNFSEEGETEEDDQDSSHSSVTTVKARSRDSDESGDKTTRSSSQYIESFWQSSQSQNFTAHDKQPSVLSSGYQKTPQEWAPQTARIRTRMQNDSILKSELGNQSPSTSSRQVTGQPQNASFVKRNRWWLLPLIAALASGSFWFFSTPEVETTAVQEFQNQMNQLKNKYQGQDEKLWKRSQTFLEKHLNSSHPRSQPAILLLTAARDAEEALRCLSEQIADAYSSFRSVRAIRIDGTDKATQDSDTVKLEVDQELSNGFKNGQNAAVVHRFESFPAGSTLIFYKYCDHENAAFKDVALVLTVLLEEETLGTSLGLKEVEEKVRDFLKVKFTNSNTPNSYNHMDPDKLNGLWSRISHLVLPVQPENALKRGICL
Chain of Follistatin-related protein 3 (Homo sapiens) (O95633 whole entry, looked up): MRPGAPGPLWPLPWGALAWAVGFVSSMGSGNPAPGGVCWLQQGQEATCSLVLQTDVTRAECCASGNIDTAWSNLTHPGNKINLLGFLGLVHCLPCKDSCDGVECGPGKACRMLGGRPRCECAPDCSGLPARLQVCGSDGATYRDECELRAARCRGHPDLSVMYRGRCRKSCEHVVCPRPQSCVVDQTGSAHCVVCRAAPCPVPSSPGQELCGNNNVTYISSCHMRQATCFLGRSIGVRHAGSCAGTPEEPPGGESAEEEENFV
Chain of Dickkopf-related protein 1 (Homo sapiens) (O94907 whole entry, looked up): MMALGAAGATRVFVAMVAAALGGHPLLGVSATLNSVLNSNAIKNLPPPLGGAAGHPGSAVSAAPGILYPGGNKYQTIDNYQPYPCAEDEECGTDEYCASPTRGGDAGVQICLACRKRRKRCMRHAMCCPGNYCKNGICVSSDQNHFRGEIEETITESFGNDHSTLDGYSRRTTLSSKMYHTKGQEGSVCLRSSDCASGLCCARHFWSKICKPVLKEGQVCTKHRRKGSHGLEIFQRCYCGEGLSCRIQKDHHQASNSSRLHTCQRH
Chain of Fibroblast growth factor 10 (Homo sapiens) (O15520 whole entry, looked up): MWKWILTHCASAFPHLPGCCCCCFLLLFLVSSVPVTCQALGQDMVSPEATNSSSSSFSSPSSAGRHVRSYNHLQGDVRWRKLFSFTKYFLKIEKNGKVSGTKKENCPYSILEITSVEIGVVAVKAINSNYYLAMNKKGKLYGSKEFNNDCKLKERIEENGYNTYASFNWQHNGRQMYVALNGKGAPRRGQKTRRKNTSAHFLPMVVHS
Chain of Left-right determination factor 2 (Homo sapiens) (O00292 whole entry, looked up): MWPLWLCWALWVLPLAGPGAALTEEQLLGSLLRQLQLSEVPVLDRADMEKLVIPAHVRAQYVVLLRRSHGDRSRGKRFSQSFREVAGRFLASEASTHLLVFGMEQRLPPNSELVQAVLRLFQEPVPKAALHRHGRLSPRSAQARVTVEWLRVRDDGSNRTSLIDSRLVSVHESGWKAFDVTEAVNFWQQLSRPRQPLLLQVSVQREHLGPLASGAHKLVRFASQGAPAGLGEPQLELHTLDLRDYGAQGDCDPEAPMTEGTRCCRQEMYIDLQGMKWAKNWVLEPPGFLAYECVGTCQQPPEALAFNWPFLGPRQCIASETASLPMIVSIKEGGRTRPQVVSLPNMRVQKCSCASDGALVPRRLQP

Structure (SMILES)	composite z-score [1]	composite z-score [2]	composite z-score [3]	z-score [4]	composite z-score [5]	composite z-score [6]	composite z-score [7]	composite z-score [8]	composite z-score [9]	composite z-score [10]	composite z-score [11]	z-score [12]	composite z-score [13]	composite z-score [14]	composite z-score [15]	composite z-score [16]	composite z-score [17]	composite z-score [18]	composite z-score [19]	composite z-score [20]
C[N+](C)(C)CCCCCCNC(=O)[C@@H]1C[C@@H]2C(=O)N[C@@H](CCCC[N+](C)(C)C)C(=O)N2[C@@H]1c1ccc(O)cc1	0.892 and 0.579	-0.126 and -0.175	0.229 and 0.305	-0.0316 (inactive) and 0.431 (inactive)	0.606 and 0.803	-0.115 and 0.255	0.0444 and -0.539	0.8 and 0.827	1.11 and 0.869	0.908 and 0.391	-0.259 and 0.575	-0.0888 and 0.51	0.515 and 0.0005	-0.529 and -0.759	0.458 and -0.85	-0.144 and -0.13	-0.304 and -0.221	-0.0281 and -0.295	2.61 and 0.23	-0.137 and 0.0818
CC(CO)N1C(=O)[C@@H]2C3C(=O)OCCC=C[C@H]3OC23C=CCN(Cc2ccccc2)C(=O)[C@@H]13 (stereo not given in full)	1.15 and 0.52	-0.2 and -0.173	0.139 and 0.407	-0.379 (inactive) and -0.024 (inactive)	-0.602 and -0.115	-0.491 and -0.648	-0.91 and -1.81	-0.771 and -1.06	-1.02 and -0.657	1.24 and -0.563	0.0364 and -1.19	-1.12 and -0.667	-1.26 and -1.45	-0.792 and 0.0954	-0.803 and 0.748	-0.154 and -0.21	-0.291 and -0.154	0.211 and -0.246	1.29 and -0.62	-1.73 and -0.88
CO[C@H]1COC(=O)CC=C[C@@H](C)COC(=O)[C@H](CCSC)NC(=O)CC=C[C@@H]1C	0.536 and 0.111	-0.51 and -0.591	-1.59 and -2.05	0.191 (inactive) and -0.244 (inactive)	1.12 and 1.16	1.29 and 1.3	1.28 and 1.69	1.57 and 1.49	2.29 and 2.22	0.626 and -0.119	-0.467 and -0.849	-0.0216 and -0.567	1.6 and 1.71	-0.957 and -2.78	-1.75 and -3.46	-0.136 and -0.197	-0.138 and -0.34	-0.385 and -0.754	0.995 and 0.363	-0.933 and -1.69
C[N+](C)(C)CCCCNC(=O)[C@H]1C[C@H]2C(=O)N[C@@H](CCCC[N+](C)(C)C)C(=O)N2[C@H]1c1cccc(OCCO)c1	1.82 and 1.11	-0.171 and 0.256	-0.537 and -0.421	0.00747 (inactive) and -0.387 (inactive)	1.51 and 1.39	0.0299 and 1.1	0.622 and 1.27	1.45 and 1.51	1.44 and 1.81	0.282 and 0.696	-0.779 and 0.569	-1.34 and -0.59	1.36 and 1.28	-1.49 and -0.367	-0.691 and -0.325	-0.127 and -0.0512	0.0948 and 0.395	-0.249 and -0.234	1.89 and 2.53	-0.559 and 0.47
CCOC(=O)[C@@H]1CC2O[C@]23C[C@@H]1C(=O)N1CCC[C@@H]1[C@H]3O[Si](C)(C)C(C)(C)C (stereo not given in full)	-0.494 and -0.107	-0.557 and -0.234	-0.645 and -0.63	0.559 (inactive) and 0.577 (inactive)	-0.438 and 0.433	-0.755 and 0.491	-0.133 and -0.303	-0.937 and 0.184	0.389 and 0.364	0.456 and 0.999	-1.22 and -0.182	-0.417 and -0.4	-0.125 and 0.446	-0.46 and -0.641	-0.748 and -0.252	-0.251 and -0.124	-0.299 and -0.197	-0.321 and -0.134	-0.826 and -0.136	0.102 and -0.667
C=C[C@H](C)[C@@H](O)c1ccc(OCCO)cc1	1.19 and -0.0088	0.892 and -0.0695	0.689 and 0.639	-0.636 (inactive) and -0.215 (inactive)	-1.09 and -0.675	-0.914 and -0.622	-1.51 and -0.966	-1.35 and -0.796	-1.05 and -0.262	-1.03 and -0.831	-1.92 and -0.467	0.15 and 0.616	-1.11 and -1.45	-0.827 and -0.366	0.717 and 0.1	-0.261 and -0.252	-0.289 and 0.0639	-0.194 and -0.381	-0.998 and 0.225	-1.12 and -0.0745
